Results as given in the supplement of paper PMC6555819.

Key:
Experiment in all cases: PBM binding z-score (relative to random genomic background probes); higher = stronger binding; sequences stand for … in GC…GCGATTGACAGCGTAGAATGAAGG
[1] = tested on: FXR:RXRa (NR concentration 270 nM, RXRa partner concentration 90 nM)
Outline: (§1)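 Probes were double-stranded and carried 34-nt variable regions with direct-repeat seeds, single-nucleotide variants, half-site ablations and random human genomic background sequences, printed on custom Agilent 4×180K protein-binding microarrays. Arrays were incubated 1 h with ligand-free nuclear receptor dimers in PBS pH 7.4, 2% milk, 0.02% Triton X-100, 1 mM DTT, 0.2 mg/mL BSA and 0.4 mg/ml salmon testes DNA. Antibodies against each partner (one per run) detected binding, and scanned fluorescence was regression-normalized. Binding z-scores use the random background probes as reference.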

[2] = tested on: LXRa:RXRa (NR concentration 270 nM, RXRa partner concentration 90 nM)
Outline: as §1

[3] = tested on: LXRa homodimer (NR concentration 270 nM)
Outline: as §1

[4] = tested on: LXRb:RXRa (NR concentration 270 nM, RXRa partner concentration 90 nM)
Outline: as §1

[5] = tested on: LXRb homodimer (NR concentration 270 nM)
Outline: as §1

[6] = tested on: PPARa:RXRa (NR concentration 270 nM, RXRa partner concentration 90 nM)
Outline: as §1

[7] = tested on: PPARg:RXRa (NR concentration 180 nM, RXRa partner concentration 90 nM)
Outline: as §1

[8] = tested on: PPARg:RXRa 270nM:90nM, anti-RXR (NR concentration 270 nM, RXRa partner concentration 90 nM)
Outline: as §1

[9] = tested on: PPARg:RXRa 30nM:10nM, anti-RXR (NR concentration 30 nM, RXRa partner concentration 10 nM)
Outline: as §1

[10] = tested on: PPARg:RXRa 90nM:30nM, anti-RXR (NR concentration 90 nM, RXRa partner concentration 30 nM)
Outline: as §1

Row | Sequence | PBM binding z-score [1] | PBM binding z-score [2] | PBM binding z-score [3] | PBM binding z-score [4] | PBM binding z-score [5] | PBM binding z-score [6] | PBM binding z-score [7] | PBM binding z-score [8] | PBM binding z-score [9] | PBM binding z-score [10]
1 | ATACCAAGGTGATCGTGAGGTCGTTGACACTAAC | 2.81 | 1.92 | 0.798 | 1.38 | -0.392 | 1.59 | 0.583 | 0.586 | 0.0332 | 0.0166
2 | TCTACTTGGTCAAAGGTCACACACTCGAAATGCG | 6.58 | 5.85 | 4.37 | 5.9 | 2.26 | 6.72 | 11.9 | 9.98 | 10.5 | 11
3 | TCTTGTAGATCAACAGGAGGTTAAGATAGATCGA | 0.606 | 1.82 | 0.251 | 0.87 | -0.281 | 1.34 | 0.413 | 1.07 | 2.4 | 1.53
4 | GCATGTAGATCAAGGTTAAGAAAGACTAAGCTAA | 0.0428 | 0.684 | -0.386 | 0.504 | -0.805 | 1.47 | 1.33 | 2 | 0.418 | 1.55
5 | TGAATGAGGTTAAAGATCAGGAAACGTGGCGTCG | 3.12 | 2.5 | -0.309 | 1.69 | -0.0435 | 4.49 | 5.58 | 6.34 | 4.41 | 6.93
6 | GCTCGGAGGACAAGGTCGGAGCTTTGTCCGTAGA | -0.163 | -0.153 | -0.91 | -0.475 | -1.14 | 0.143 | -1.09 | -0.163 | -1.12 | -0.578
7 | ATCGTAAGGTCGAGGTGAGTATAGAGAAAGGGAA | 2.64 | 1.91 | 0.0142 | 1.68 | 0.624 | 3.02 | 1.53 | 1.72 | 0.505 | 1.27
8 | ACAGACAGGTGAGTGAGGGTAACTCAGCTGGACG | 0.174 | 0.269 | -0.243 | -0.0988 | -0.478 | 0.503 | 0.629 | 0.0987 | -0.248 | -0.159
9 | ACTAGTTGGTCAGCTGAGGCCACACACAATTCGG | 0.531 | -0.313 | -0.2 | -0.129 | -0.143 | -0.0104 | 0.761 | -0.157 | -0.382 | -0.207
10 | TCAGACAGGTGAGGGTAACTCAGGTACGCAGTCG | 0.261 | 1.36 | -0.144 | 0.561 | -0.273 | 0.983 | 0.558 | 1.46 | 3.02 | 2.23
11 | CAAACTAGCTCACCGGAAGGTCAAAGTCCGCATG | 2.99 | 3.06 | 3.46 | 3.43 | 1.02 | 3.16 | 0.628 | 1.58 | 0.364 | 0.774
12 | CCAGACAGGTGAGAATGTAACTCAGCCTCGATTA | -0.153 | -0.116 | -0.13 | -0.00314 | -0.187 | 0.0169 | 0.376 | -0.212 | -0.0571 | -0.437
